Measurements from PubChem BioAssay (NCI).
Compounds without any hit were thinned out: in the full panel of roughly 83,000, 20% have a hit.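 The endpoint reported here, percent growth, reads 100 for growth as untreated, 0 for no net growth and -100 for all cells dead.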 Unmarked numbers belong to inactive results. Calls of active or inactive are those of the source. How the source made its calls: active means growth percent below 10; inactive means the rest.

Each compound was assayed on SF-539 CNS (assay: NCI-60 one-dose screen, 48 h (100 = growth as untreated, 0 = no growth, -100 = all killed)). Settings: 10 µM unless noted.

How did the growth turn out when `C=C1CCC2C3(C)COC(c4cc(F)cc(F)c4)OC3CCC2(C)C1CC(O)C1=CCOC1=O` (stereo not drawn) was run?
The growth was 79.6%.

Which growth does the source give for `CC(=O)Nc1ccc(C(=O)NC(=S)Nc2ccc(S(N)(=O)=O)cc2)cc1` here?
The growth was 90.7%.

For `COc1cc(C2CC(c3cc(OC)c(OC)c(OC)c3)=Nc3c(N)nc(N)nc3N2)ccc1Oc1nc(NCCO)nc(N2CCOCC2)n1` (stereo not drawn), which growth is on record?
The growth was 97.5%.

How did the growth turn out when `CC1=C(C(=O)c2ccccc2)C(c2cccc(Cl)c2Cl)n2c(nc3ccccc32)N1` (stereo not drawn) was run?
The growth was 16.6%.

For `CN1CCc2c(sc3ncnc(N/N=C/c4ccc(Cl)cc4Cl)c23)C1`, which growth is on record?
The growth was -94.6% (active).

Which growth does the source give for `O=C(COc1ccc(NC(=O)Nc2ccc(Cl)c(Cl)c2)cc1)N=Nc1c(O)[nH]c2ccc(Br)cc12` here?
Its growth is -90.8% (active).

`Cn1cc(NC(=O)c2cc(NC(=O)c3ccc(C#Cc4ccccc4)cc3)cn2C)cc1C(=O)NCCCN1CCOCC1` was tested. Which growth did it give?
The growth was -85.5% (active).

For `COCOc1cc2oc(C(=O)N[C@@H](Cc3ccccc3)C(O)C(=O)NCc3ccccc3)c(C)c(=O)c2cc1OCOC` (stereo partly drawn), which growth is on record?
Its growth is 24.7%.

With `Cc1ccc(C(=O)CSc2nc3ccc(C)cc3c(=O)n2-c2ccc(F)cc2)cc1` as the compound, how does the growth read?
The growth was 40.2%.

How did the growth turn out when `CC(C)c1ccc2c(N)c(C(=O)Nc3ccc(C(F)(F)F)cn3)sc2n1` was run?
Its growth is 88%.

How did the growth turn out when `CN(C)CCn1c2ccccc2c2nc3ccc([N+](=O)[O-])cc3nc21` was run?
Its growth is -2.27% (active).

Which growth does the source give for `COc1cc2c(c(OC)c1OC)C(=O)CC(c1cccc(NC(=O)c3cc(NC(=O)[C@H](CO)NC(=O)OC(C)(C)C)ccc3Cl)c1)O2` (stereo partly drawn) here?
Its growth is 37%.

Which growth does the source give for `Cc1cccc(NC(=O)[C@]23CCC(C)(C)CC2C2=CCC4[C@@]5(C)C[C@@H](O)[C@H](O)[C@@](C)(CO)C5CC[C@@]4(C)[C@]2(C)CC3)c1` (stereo partly drawn) here?
Its growth is -2.33% (active).

For `CC(=O)Nc1ccc(-n2cnc3ccc(-c4ccc(O)cc4)cc32)cc1`, which growth is on record?
The growth was 34.2%.

With `NC(=S)Nc1cccc(NC(N)=S)c1` as the compound, how does the growth read?
The growth was 100%.

How did the growth turn out when `O=C(/C=C/c1ccc(O)c(O)c1)NC1CCOC1O` (stereo not drawn) was run?
Its growth is 95.7%.

With `CCN1C(=O)/C(=N\N=C(/C)c2ccc3c(c2)Nc2ccccc2S3)c2cc(Cl)ccc21` as the compound, how does the growth read?
Its growth is 73.3%.

How did the growth turn out when `S=C(NCCc1ccccc1)Nc1ccc(OCc2nc3ccccc3[nH]2)cc1` was run?
The growth was 102%.

How did the growth turn out when `COc1ccc(-c2nc(SC(C)C)nc(NCCc3c[nH]c4ccccc34)c2C#N)cc1` was run?
Its growth is 42.7%.

How did the growth turn out when `S=C(Nc1ccccc1)Nc1ccc(OCc2nc3ccccc3[nH]2)cc1` was run?
Its growth is 30.7%.

How did the growth turn out when `CC1(C)CC[C@]2(C(=O)Nc3ccc(Br)cc3)CC[C@]3(C)C(=CCC4[C@@]5(C)C[C@@H](O)[C@H](O)[C@@](C)(CO)C5CC[C@]43C)C2C1` (stereo partly drawn) was run?
The growth was -5.36% (active).

For `CC12CC[C@@H]3[C@]4(C)COC(c5c(F)cccc5F)O[C@@H]4CC[C@@]3(C)[C@@H]1CC(C1=CCOC1=O)O2` (stereo partly drawn), which growth is on record?
The growth was 33.8%.

Which growth does the source give for `Cc1ccc(Cc2cnc(NC(=O)c3ccc(/C=C4\SC(=S)N(C)C4=O)cc3)s2)cc1` here?
The growth was 12.7%.

For `CC(=O)Nc1ccc(-n2cnc3cc(-c4ccc(O)cc4)ccc32)cc1C(F)(F)F`, which growth is on record?
The growth was 24.2%.

Which growth does the source give for `Cn1cc(NC(=O)c2cc(NC(=O)c3ccc(/C=C/c4ccccc4)cc3)cn2C)cc1C(=O)NCCCN1CCOCC1` here?
Its growth is -98.2% (active).

With `CN(C)CCCNC(=O)c1cc(NC(=O)c2cc(NC(=O)c3ccc(/C=C/c4ccccc4)cc3)cn2C)cn1C` as the compound, how does the growth read?
The growth was 32.7%.

With `CC(=O)OC[C@@]1(C)C2CC[C@]3(C)C(CC=C4C5CC(C)(C)CC[C@]5(C(=O)Nc5ccc(Br)cc5)CC[C@]43C)[C@@]2(C)C[C@@H](OC(C)=O)[C@@H]1OC(C)=O` (stereo partly drawn) as the compound, how does the growth read?
Its growth is 38.7%.

With `COc1ccc(NC(=O)Cn2c(O)c(N=Nc3ccc(S(N)(=O)=O)cc3)c3ccccc32)cc1` as the compound, how does the growth read?
Its growth is 23.4%.

How did the growth turn out when `S=C(Nc1ccc(OCc2nc3ccccc3[nH]2)cc1)NC1CCCCC1` was run?
The growth was 79.5%.

How did the growth turn out when `Cc1ccc(NC(=O)[C@]23CCC(C)(C)CC2C2=CCC4[C@@]5(C)C[C@@H](O)[C@H](O)[C@@](C)(CO)C5CC[C@@]4(C)[C@]2(C)CC3)cc1` (stereo partly drawn) was run?
The growth was 28.1%.

For `O=S(=O)(Nc1cccc(-n2cnc3cc(-c4ccc(O)cc4)ccc32)c1)C1CC1`, which growth is on record?
The growth was -11.6% (active).

For `Cn1cc(-c2nnc(N)nc2-c2c[nH]c3ccccc23)c2cccnc21`, which growth is on record?
Its growth is 49.3%.

Which growth does the source give for `CN(C)c1ccnc(CNCCSC2(c3ccc(C(F)(F)F)cc3)c3ccccc3CCc3ccccc32)c1` here?
The growth was -97.6% (active).

With `CC1=C(C(=O)OC(C)C)C(c2cccc(O)c2)NC(=S)N1` (stereo not drawn) as the compound, how does the growth read?
Its growth is 94.7%.

For `N/N=C(\N)c1c(N)nc(=S)[nH]c1-c1ccc(Cl)cc1Cl`, which growth is on record?
The growth was 94.6%.

How did the growth turn out when `COc1ccc2[nH]cc(-c3nnc(N)nc3-c3c[nH]c4ncc(Br)cc34)c2c1` was run?
Its growth is 70.7%.

`COc1cc(C2CC(c3cc(OC)c(OC)c(OC)c3)=NN2c2ccccc2)ccc1OCc1ccc(C)cc1` (stereo not drawn) was tested. Which growth did it give?
Its growth is 95.7%.

`O=C(N/N=C/c1ccc(-c2ccc(O)cc2)o1)c1[nH]c2ccc(Br)cc2c1-c1ccccc1` was tested. Which growth did it give?
The growth was -59.2% (active).
